{"source": "the supplement of paper PMC13380429", "note": "A number with no mark means an inactive call.", "data": [{"test_system": "Vero E6 infected with SARS-CoV-2", "test": "inhibition of SARS-CoV-2 cytopathic effect; higher = more antiviral protection, active = above 15", "details": "833.33 nM; 48 h", "units": {"inhibition of SARS-CoV-2 cytopathic effect": "%"}, "values": [{"compound": "O=c1ncn2nc(Sc3ccc(F)cc3F)ccc2c1-c1c(Cl)cccc1Cl", "inhibition of SARS-CoV-2 cytopathic effect": 1.03}, {"compound": "COc1ccc(CCNCC(O)COc2cccc(C)c2)cc1OC", "note": "(stereo unspecified) [bevantolol]", "inhibition of SARS-CoV-2 cytopathic effect": -3.25}, {"compound": "C[C@@H](CN)CC(=O)O", "note": "[3-methyl-GABA]", "inhibition of SARS-CoV-2 cytopathic effect": 1.08}, {"compound": "Oc1cc(O)c2cc(O)c(-c3cc(O)c(O)c(O)c3)[o+]c2c1", "note": "[delphinidin]", "inhibition of SARS-CoV-2 cytopathic effect": -1.2}, {"compound": "O=C(O)c1ccc(Nc2ncc3c(n2)-c2ccc(Cl)cc2C(c2c(F)cccc2F)=NC3)cc1", "inhibition of SARS-CoV-2 cytopathic effect": -1.57}]}, {"test_system": "Vero E6 infected with SARS-CoV-2", "test": "inhibition of SARS-CoV-2 cytopathic effect; higher = more antiviral protection, active = above 15", "details": "10000 nM; 48 h", "values": [{"compound": "Clc1cc(Cl)c(OCC#CI)cc1Cl", "note": "[haloprogin]", "inhibition of SARS-CoV-2 cytopathic effect": "15.9% (active)"}, {"compound": "N#C[C@H](O[C@@H]1O[C@H](CO[C@@H]2O[C@H](CO)[C@@H](O)[C@H](O)[C@H]2O)[C@@H](O)[C@H](O)[C@H]1O)c1ccccc1", "note": "[amygdalin]", "inhibition of SARS-CoV-2 cytopathic effect": "0.27%"}, {"compound": "CC(=O)SC[C@@H](C)C(=O)N1CCC[C@H]1C(=O)N[C@@H](Cc1ccccc1)C(=O)O", "note": "[alacepril]", "inhibition of SARS-CoV-2 cytopathic effect": "-0.44%"}, {"compound": "Cc1ccc(-n2nc(C(C)(C)C)cc2NC(=O)NCc2cc(F)ccc2Oc2ccc3c(cnn3CCO)c2)cc1", "note": "[pexmetinib]", "inhibition of SARS-CoV-2 cytopathic effect": "3.62%"}, {"compound": "CC(C)NCC(O)COc1cccc2[nH]c3ccccc3c12", "note": "(stereo unspecified) [carazolol]", "inhibition of SARS-CoV-2 cytopathic effect": "-4.08%"}, {"compound": "CCOC(=O)Nc1cc(-c2ccc(C)c(NS(C)(=O)=O)c2)nn2c(C)nnc12", "note": "[bromosporine]", "inhibition of SARS-CoV-2 cytopathic effect": "-19.3%"}, {"compound": "FC(F)(F)c1cc(CO[C@H]2CCCN[C@H]2c2ccccc2)cc(C(F)(F)F)c1", "inhibition of SARS-CoV-2 cytopathic effect": "18.1% (active)"}, {"compound": "Cc1cc(Cl)ccc1OCCCC(=O)NO", "note": "[droxinostat]", "inhibition of SARS-CoV-2 cytopathic effect": "-3.27%"}, {"compound": "CC1(C)[C@H](C(=O)O)N2C(=O)C[C@H]2S1(=O)=O", "note": "[sulbactam]", "inhibition of SARS-CoV-2 cytopathic effect": "-3.63%"}, {"compound": "CCc1nn(CCO)c(CC)c1Oc1cc(C#N)cc(C#N)c1", "note": "[lersivirine]", "inhibition of SARS-CoV-2 cytopathic effect": "2.19%"}, {"compound": "Cc1cc(=O)n(-c2ccccc2)[nH]1", "note": "[N-demethylantipyrine]", "inhibition of SARS-CoV-2 cytopathic effect": "-2.87%"}, {"compound": "C/C(=N\\Nc1nnc2c(n1)[nH]c1c(C)cccc12)c1ccccn1", "inhibition of SARS-CoV-2 cytopathic effect": "-7.81%"}, {"compound": "Cc1ccc(Cl)cc1N(CC(=O)Nc1c(F)cccc1F)S(C)(=O)=O", "inhibition of SARS-CoV-2 cytopathic effect": "-0.21%"}, {"compound": "O=C(O)C1(C(=O)O)CCC1.[NH2-].[NH2-].[Pt+2]", "note": "[carboplatin]", "inhibition of SARS-CoV-2 cytopathic effect": "4.39%"}, {"compound": "O=C(O)c1cc(N2N=C(C(F)(F)F)/C(=C/c3ccc(-c4ccccc4)o3)C2=O)ccc1Cl", "inhibition of SARS-CoV-2 cytopathic effect": "3.69%"}, {"compound": "CCCCC(CC)CNC(=N)NC(=N)NCCCCCCNC(=N)NC(=N)NCC(CC)CCCC", "note": "(stereo unspecified) [alexidine]", "inhibition of SARS-CoV-2 cytopathic effect": "-18.2%"}, {"compound": "C[C@H](Cc1ccc(O)c(O)c1)[C@@H](C)Cc1ccc(O)c(O)c1", "note": "[masoprocol]", "inhibition of SARS-CoV-2 cytopathic effect": "12%"}, {"compound": "O=C1C=Cc2cc(Br)ccc2C1=O", "note": "[bonaphthone]", "inhibition of SARS-CoV-2 cytopathic effect": "-2.53%"}, {"compound": "COc1ccc(C2CNC(=O)NC2)cc1O[C@H]1C[C@@H]2CC[C@H]1C2", "note": "[atizoram]", "inhibition of SARS-CoV-2 cytopathic effect": "-1.24%"}, {"compound": "Cc1ccc2cc(-c3c(C)ccc(C(=O)c4c(-c5ccccc5)n(C)n(-c5ccccc5)c4=O)c3N)ccc2n1", "inhibition of SARS-CoV-2 cytopathic effect": "43.4% (active)"}, {"compound": "O=C(Cc1ccc(Cl)c(Cl)c1)N1CCCC[C@@H]1CN1CCCC1", "inhibition of SARS-CoV-2 cytopathic effect": "-4.8%"}, {"compound": "COc1ccc2cc3[n+](cc2c1OC)CCc1cc2c(cc1-3)OCO2", "note": "[berberine]", "inhibition of SARS-CoV-2 cytopathic effect": "-3.62%"}, {"compound": "Oc1nc(-c2ccc(C(F)(F)F)cc2)nc2c1CSCC2", "inhibition of SARS-CoV-2 cytopathic effect": "0.15%"}, {"compound": "NCC1(CC(=O)O)CCCCC1", "note": "[gabapentin]", "inhibition of SARS-CoV-2 cytopathic effect": "2.27%"}, {"compound": "CCn1c(-c2nonc2N)nc2cncc(C(=O)N3CC[C@H](N)C3)c21", "inhibition of SARS-CoV-2 cytopathic effect": "-2.39%"}, {"compound": "O=C1[O][SbH]23[O]C(=O)C([O]2)C2[O][SbH]4([O]C(=O)C([O]4)C1[O]3)[O]C2=O", "note": "[antimonyl]", "inhibition of SARS-CoV-2 cytopathic effect": "-10.4%"}, {"compound": "COc1ccc(-c2nc(-c3ccc(-c4cccc(Cl)c4)o3)[nH]c2-c2ccc(OC)cc2)cc1", "note": "[neurodazine]", "inhibition of SARS-CoV-2 cytopathic effect": "1.25%"}, {"compound": "O=C(O)C(Cc1ccccc1[N+](=O)[O-])=NNc1nc(-c2ccc(Cl)c(Cl)c2)cs1", "inhibition of SARS-CoV-2 cytopathic effect": "0.02%"}, {"compound": "C[N+]12CCCCC1CCC(=C(c1cccs1)c1cccs1)C2", "note": "(stereo unspecified) [tiquizium]", "inhibition of SARS-CoV-2 cytopathic effect": "-3.03%"}, {"compound": "O=C(O)CCCCC(CCSCc1ccccc1)SCc1ccccc1", "note": "(stereo unspecified)", "inhibition of SARS-CoV-2 cytopathic effect": "-0.88%"}, {"compound": "COC(=O)[C@H](c1ccccc1Cl)N1CCc2sccc2C1", "note": "[clopidogrel]", "inhibition of SARS-CoV-2 cytopathic effect": "-0.85%"}]}]}
